Screening data from PubChem BioAssay.
In the library only some 17% were active in any assay of this set; here they are far more common.
S2 tox = viability counter-screen for ATXN expression inhibitors; Potency, µM (doses to about 56.7 µM), usual class: cytotoxic; AID 651635; actives 0.49% (n = 400,000); S2 cells (HEK-293 line with an ATXN2-luciferase reporter) viability, CellTiter-Fluor protease fluorescence, 24 h; note: nearly all actives have a fitted effect of over 40% in size
HepG2 tox = counter-screen for TGF-b inhibitors: cytotoxicity in HepG2 cells. HepG2 CAGA-GFP viability, ATP luminescence, 18 h. Potency, µM (series often up to 46.1 µM), most hits filed as cytotoxic. AID 588856. actives 0.76% (n = 410,000)
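CellTiter-Glo luminescence gave cytotoxicity after 18 hours at 37 degrees C. The cells were HepG2 CAGA-GFP in 1% FBS DMEM, stimulated with 500 pg/mL TGF-beta after compound addition. %Activity was normalised to no-cell wells (complete cell-killing) and DMSO (no toxicity), and curves were fitted and classified.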
ATXN2 expr inh = reduces ATXN2 reporter expression in HEK-293 cells; HEK-293 ATXN2-luciferase reporter, luminescence, 24 h; Potency, µM (highest dose often 57 µM), usual class: inhibitors; actives 0.72% (n = 360,000); AID 1745845; note: nearly all actives have a fitted effect of over 55% in size
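qHTS (up to 57 uM final) was run with 24 h compound exposure of reporter cells at 37 °C. Each well was multiplexed: SteadyGlo luminescence measured ATXN2-luciferase expression after a fluorogenic Gly-Phe-AFC viability readout (25 uM final).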
TGFb SMAD3 inh = TGF-b pathway inhibition | HepG2 CAGA-GFP TGF-b/SMAD3 reporter, GFP fluorescence, 18 h; TGF-beta stimulated, 500 pg/mL final | AID 588855 | Potency, µM (series often up to 46.1 µM), usual class: inhibitors | actives 1.2% (n = 410,000); note: nearly all actives have a fitted effect of over 65% in size
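Using HEPG2 CAGA-GFP reporter cells at 1000 cells/well, we pinned test compounds, stimulated with recombinant TGF-beta (500 pg/mL final) and measured total well GFP after 18 h.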
TDP1 cell noCPT = qHTS for Inhibitors of human tyrosyl-DNA phosphodiesterase 1 (TDP1): qHTS in cells in absence of CPT; DT40 Tdp1-/- hTDP1 cells, no CPT, ATP luminescence, 48 h; Potency, µM (series often up to 46.2 µM), usual class: inhibitors; actives 15% (n = 420,000); note: nearly all actives have a fitted effect of over 55% in size
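Compound effects on proliferation are scored in DT40 Tdp1-/-;hTDP1 cells in the absence of CPT. ATP levels (CellTiter-Glo luminescence) are recorded after a ≥48 hr, 37 °C incubation.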
TDP1 cell CPT = growth inhibition of DT40 Tdp1-/-;hTDP1 cells with camptothecin (screen for TDP1 inhibitors) | chicken DT40 Tdp1-/-;hTDP1 cells + 20 nM CPT, ATP luminescence, 48 h | Potency, µM (doses to about 46.2 µM), usual class: inhibitors | actives 12% (n = 420,000); note: nearly all actives have a fitted effect of over 55% in size
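Chicken DT40 Tdp1-/- cells complemented with human TDP1, 400 cells/well, exposed to compounds plus 20 nM camptothecin for at least 48 h at 37 C; viability read as ATP content by CellTiter-Glo luminescence.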
Of the large screens only hits and unclear results are named; the others gave an inactive call. Calls come from the whole dose curve; as a rule, active = well fitted curve in the direction sought with a large enough effect; inconclusive = small, poorly fitted or top-dose-only effect, or another doubt; inactive = no such curve, though single readings can be large; an effect the other way counts as inactive or inconclusive.

CC(C)C(=O)N1CCN(c2ccccc2NC(=O)Cc2ccc(Cl)cc2)CC1	TDP1 cell noCPT inconclusive, TDP1 cell CPT inconclusive
O=C1CCCCN1CCC(=O)N1CCOc2ccc(C(O)C3CCCCC3)cc2C1 (stereo not drawn)	TDP1 cell noCPT inconclusive, TDP1 cell CPT inconclusive (no result: HepG2 tox, ATXN2 expr inh, TGFb SMAD3 inh)
COc1ccc(/C=N/n2c(-c3ccc(C)cc3)n[nH]c2=S)cc1OC	TDP1 cell noCPT inconclusive, TDP1 cell CPT inconclusive (no result: ATXN2 expr inh)
O=C(Cn1c(=O)n(Cc2ccco2)c(=O)c2sc3ccccc3c21)Nc1ccc(F)cc1F	TDP1 cell noCPT 10.3µM, TDP1 cell CPT inconclusive
Cc1ccccc1NC(=O)C1C2CCCC1C2c1ccccc1 (stereo not drawn)	TDP1 cell noCPT inconclusive, TDP1 cell CPT 18µM
Cc1[nH]nc2ncc(C(=O)c3ccccc3O)cc12	TDP1 cell noCPT inconclusive, TDP1 cell CPT 10µM
CCOC(=O)c1c(NC(=O)C2CCCCC2)sc2c1CCN(CC)C2	TDP1 cell noCPT inconclusive, TDP1 cell CPT inconclusive
COC(=O)N/N=C/c1cc(Cl)c(OCc2ccccc2F)c(OC)c1	HepG2 tox 10µM, TDP1 cell noCPT 23.1µM, TDP1 cell CPT inconclusive
O=C(Oc1cc(-c2ccccc2)no1)c1ccc(Cl)cc1	TGFb SMAD3 inh inconclusive, TDP1 cell noCPT inconclusive, TDP1 cell CPT inconclusive
O=C1CCC2(CCCC2)c2ccccc21	none (no result: ATXN2 expr inh)
Cc1nn(C(=O)c2ccc(Cl)cc2)c(C)c1Sc1ccc(Cl)cc1	TDP1 cell noCPT inconclusive, TDP1 cell CPT inconclusive
CC=C1C2C=C(C)CC1(N)c1ccc(=O)[nH]c1C2 (stereo not drawn)	none (no result: S2 tox, HepG2 tox, TGFb SMAD3 inh)
CN(C)CCCNc1ncnc2sc(-c3ccccc3)cc12	TGFb SMAD3 inh inconclusive, TDP1 cell noCPT 16µM, TDP1 cell CPT inconclusive (no result: ATXN2 expr inh)
CS(=O)(=O)c1ccc(-c2cn3ccccc3n2)cc1	none (no result: HepG2 tox, TGFb SMAD3 inh, TDP1 cell noCPT, TDP1 cell CPT)
COc1ccc2c(c1)c1c(c(=O)n(-c3ccccc3C)c(=O)n1CC(=O)NCc1ccc(C)cc1)n2C	S2 tox inconclusive, TGFb SMAD3 inh inconclusive, TDP1 cell noCPT 13µM, TDP1 cell CPT 21µM
CCOC(=O)N1CCN(C(=O)/C=C/c2ccc([N+](=O)[O-])cc2)CC1	none (no result: ATXN2 expr inh)
CCOC(=O)N1CCN(c2ccnc3cc(Cl)ccc23)CC1	ATXN2 expr inh inconclusive, TDP1 cell noCPT 15µM, TDP1 cell CPT inconclusive
CN(CCC#N)C(=O)COC(=O)c1ccccc1C(=O)c1ccc(Cl)c([N+](=O)[O-])c1	TDP1 cell noCPT inconclusive, TDP1 cell CPT 16µM (no result: S2 tox)
Cc1ccc(CNC(=O)C2CCCN(Cc3cnn(-c4ccccc4)c3-n3cccc3)C2)cc1 (stereo not drawn)	S2 tox inconclusive, TDP1 cell noCPT 21µM, TDP1 cell CPT 21µM
c1csc(C2=NNC(=NC3CCCCC3)SC2)c1	TDP1 cell noCPT 23.1µM, TDP1 cell CPT inconclusive
CSc1cccc(NC(=S)N(CCCN2CCCC2)Cc2cccn2Cc2ccc(Cl)cc2)c1	ATXN2 expr inh 14µM, TGFb SMAD3 inh inconclusive, TDP1 cell noCPT 9.2µM, TDP1 cell CPT inconclusive (no result: S2 tox)
O=C(Nc1ccc(F)cc1)N1CCN(c2ccc3nnc(-c4ccc(F)cc4)n3n2)CC1	S2 tox inconclusive, ATXN2 expr inh inconclusive, TDP1 cell noCPT inconclusive, TDP1 cell CPT inconclusive
CCOC(=O)c1c(NC(=O)CSc2nnc(CNc3ccc(OC)cc3)n2C)sc(C)c1C	S2 tox inconclusive
COc1ccccc1NS(=O)(=O)c1cc(-c2cc(C)no2)ccc1OC	none
COc1cccc(CN2CCc3nc(Nc4ccc5c(c4)OCCO5)ncc3C2)c1OC	TDP1 cell noCPT 8.2µM, TDP1 cell CPT 21µM
Cc1cc(=O)oc2c(C(=O)/C=C/c3ccccc3)c(O)ccc12	TDP1 cell noCPT inconclusive
COC(=O)c1cccc(NC(=O)COc2cccc([N+](=O)[O-])c2)c1	TDP1 cell noCPT inconclusive (no result: ATXN2 expr inh)
Cc1ccc(Cn2c(C(CO)Nc3nc(-c4ccc(Cl)c([N+](=O)[O-])c4)cs3)nc3ccccc32)cc1 (stereo not drawn)	S2 tox inconclusive, TGFb SMAD3 inh 15.8µM, TDP1 cell noCPT inconclusive, TDP1 cell CPT inconclusive
